# Laboratory results: ChEMBL document CHEMBL3988442, “University of Dundee, Small-Polar-MMV Screening Library” (2021)
# For some assays here: Potency and affinity values are given separately.
# Columns and labels:
# Set-up in all cases: scale not given: direction of the effect not stated beside the values
# [1] = target: Protein translocase subunit SecA (Escherichia coli (strain K12)) (UniProt P10408); assay: Assay to Identify E. coli SecA ATPase Inhibitors; assay type: functional; details: 30 µM
# Sequence of Protein translocase subunit SecA (Escherichia coli (strain K12)) (P10408 whole entry): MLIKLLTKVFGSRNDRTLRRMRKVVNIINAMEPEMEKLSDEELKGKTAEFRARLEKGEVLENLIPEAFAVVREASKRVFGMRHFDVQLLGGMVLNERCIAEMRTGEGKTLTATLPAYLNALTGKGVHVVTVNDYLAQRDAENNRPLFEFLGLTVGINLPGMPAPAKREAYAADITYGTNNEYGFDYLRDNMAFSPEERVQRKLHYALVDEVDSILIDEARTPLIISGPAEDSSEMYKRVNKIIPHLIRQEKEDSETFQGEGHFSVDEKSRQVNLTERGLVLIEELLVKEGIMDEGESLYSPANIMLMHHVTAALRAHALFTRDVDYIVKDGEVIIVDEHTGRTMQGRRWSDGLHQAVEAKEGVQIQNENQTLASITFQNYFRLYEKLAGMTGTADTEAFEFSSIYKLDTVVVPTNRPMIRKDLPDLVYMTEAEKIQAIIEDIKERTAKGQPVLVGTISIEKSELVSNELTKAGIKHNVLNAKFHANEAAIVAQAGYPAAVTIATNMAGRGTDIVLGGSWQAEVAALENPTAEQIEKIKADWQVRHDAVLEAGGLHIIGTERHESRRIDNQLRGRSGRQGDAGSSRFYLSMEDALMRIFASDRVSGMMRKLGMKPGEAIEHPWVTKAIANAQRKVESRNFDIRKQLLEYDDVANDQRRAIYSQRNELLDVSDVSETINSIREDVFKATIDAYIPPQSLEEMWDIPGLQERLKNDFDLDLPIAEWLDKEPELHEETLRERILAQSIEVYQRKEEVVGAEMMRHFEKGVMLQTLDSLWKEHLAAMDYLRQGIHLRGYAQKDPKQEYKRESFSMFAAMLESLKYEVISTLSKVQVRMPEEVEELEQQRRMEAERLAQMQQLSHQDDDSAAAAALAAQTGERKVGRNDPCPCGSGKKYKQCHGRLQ
# [2] = target: T1, Ubiquitin-activating enzyme e1, putative (Leishmania donovani (strain BPK282A1)) (UniProt E9BSI1); assay: Leishmania donovani Ubiquitin Activating Enzyme (LdE1); assay type: functional; details: 30 µM
# T1 sequence (whole entry): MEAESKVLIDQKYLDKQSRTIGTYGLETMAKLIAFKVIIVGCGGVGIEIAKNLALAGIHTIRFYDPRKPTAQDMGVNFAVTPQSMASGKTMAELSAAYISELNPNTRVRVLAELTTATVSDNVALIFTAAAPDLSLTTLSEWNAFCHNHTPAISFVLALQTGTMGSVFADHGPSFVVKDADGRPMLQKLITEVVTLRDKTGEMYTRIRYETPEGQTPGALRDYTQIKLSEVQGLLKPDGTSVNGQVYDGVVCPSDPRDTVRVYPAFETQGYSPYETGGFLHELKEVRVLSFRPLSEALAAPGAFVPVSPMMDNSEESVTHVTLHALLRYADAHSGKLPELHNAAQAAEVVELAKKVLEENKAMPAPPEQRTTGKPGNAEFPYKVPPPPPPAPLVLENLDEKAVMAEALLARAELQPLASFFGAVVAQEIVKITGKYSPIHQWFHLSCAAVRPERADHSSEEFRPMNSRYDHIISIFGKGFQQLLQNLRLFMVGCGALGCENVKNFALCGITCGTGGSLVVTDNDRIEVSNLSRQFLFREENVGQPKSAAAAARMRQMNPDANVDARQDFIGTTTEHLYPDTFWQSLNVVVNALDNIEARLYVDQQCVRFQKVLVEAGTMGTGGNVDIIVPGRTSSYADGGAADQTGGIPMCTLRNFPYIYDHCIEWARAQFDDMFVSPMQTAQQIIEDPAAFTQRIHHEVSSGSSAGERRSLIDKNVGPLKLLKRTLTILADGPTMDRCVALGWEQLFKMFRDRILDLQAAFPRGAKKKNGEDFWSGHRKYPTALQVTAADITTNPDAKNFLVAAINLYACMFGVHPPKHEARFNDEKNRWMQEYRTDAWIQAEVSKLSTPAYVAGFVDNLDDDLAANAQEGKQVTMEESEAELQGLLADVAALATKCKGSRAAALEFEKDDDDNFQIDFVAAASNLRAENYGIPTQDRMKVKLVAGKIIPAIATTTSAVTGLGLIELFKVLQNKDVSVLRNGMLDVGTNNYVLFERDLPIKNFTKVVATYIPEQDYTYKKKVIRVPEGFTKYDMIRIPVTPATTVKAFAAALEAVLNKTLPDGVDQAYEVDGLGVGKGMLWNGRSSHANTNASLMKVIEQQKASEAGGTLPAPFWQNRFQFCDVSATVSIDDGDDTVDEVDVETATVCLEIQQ
# [3] = target: AMP-activated protein kinase, AMPK (Homo sapiens) (UniProt P54646+O43741+P54619+Q9UGJ0+Q9Y478+Q13131+Q9UGI9); assay: AMP-dependent Kinase enzyme assay. An in vitro enzyme assay that detects ADP turnover that is directly proportional to AMPK activity. This uses naive AMPK that is activated during the assay with MK-8722; assay type: functional; details: 30 µM
# [4] = target: Sialic acid-binding Ig-like lectin 9 (Homo sapiens) (UniProt Q9Y336); assay: Hs-Siglec9 ALPHAscreen SOP 20170721; details: 10 µM
# Sequence of Sialic acid-binding Ig-like lectin 9 (Homo sapiens) (Q9Y336 whole entry): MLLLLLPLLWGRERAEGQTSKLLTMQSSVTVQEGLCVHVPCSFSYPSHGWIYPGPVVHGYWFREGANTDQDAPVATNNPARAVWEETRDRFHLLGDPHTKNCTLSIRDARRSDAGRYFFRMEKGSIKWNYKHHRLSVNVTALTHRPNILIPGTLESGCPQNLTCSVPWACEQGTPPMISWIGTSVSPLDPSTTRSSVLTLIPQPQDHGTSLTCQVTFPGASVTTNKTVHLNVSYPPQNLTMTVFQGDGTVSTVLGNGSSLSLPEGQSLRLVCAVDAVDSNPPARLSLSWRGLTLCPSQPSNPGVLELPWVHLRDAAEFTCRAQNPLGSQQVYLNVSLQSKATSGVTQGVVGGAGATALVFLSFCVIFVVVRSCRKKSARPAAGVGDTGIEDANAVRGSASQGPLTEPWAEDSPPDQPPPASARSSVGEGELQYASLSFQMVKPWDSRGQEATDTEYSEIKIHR
# Trypanosoma cruzi = assay: Trypanosoma cruzi phosphomannomutase and mannose-1-phosphate guanylyltransferase assay; assay type: functional; details: 10 µM
# [5] = target: T2, Arginase-2, mitochondrial (Homo sapiens) (UniProt P78540); assay: in vitro enzyme assay to detect the production of urea directly proportional to the activity of Arginase II; assay type: functional; details: 33.3 µM; also: in the data most compounds retested in dose-response had high values
# T2 sequence (whole entry): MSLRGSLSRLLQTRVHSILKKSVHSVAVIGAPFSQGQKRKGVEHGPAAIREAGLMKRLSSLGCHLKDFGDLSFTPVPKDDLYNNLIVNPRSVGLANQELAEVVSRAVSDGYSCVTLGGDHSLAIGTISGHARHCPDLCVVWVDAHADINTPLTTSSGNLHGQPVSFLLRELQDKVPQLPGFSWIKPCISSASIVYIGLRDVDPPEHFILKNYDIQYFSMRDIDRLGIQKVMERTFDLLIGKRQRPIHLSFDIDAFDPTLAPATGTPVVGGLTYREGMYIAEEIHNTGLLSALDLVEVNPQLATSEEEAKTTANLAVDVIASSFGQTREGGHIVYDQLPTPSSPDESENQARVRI
# [6] = target: T3, Proteasome subunit beta (Trypanosoma cruzi) (UniProt O96673); assay: Trypanosoma cruzi proteasome chymotrypsin-like activity (TcProtChymo) assay.; also: in the data most compounds retested in dose-response had high values; assay type: functional; details: 9.37 µM
# T3 sequence (whole entry): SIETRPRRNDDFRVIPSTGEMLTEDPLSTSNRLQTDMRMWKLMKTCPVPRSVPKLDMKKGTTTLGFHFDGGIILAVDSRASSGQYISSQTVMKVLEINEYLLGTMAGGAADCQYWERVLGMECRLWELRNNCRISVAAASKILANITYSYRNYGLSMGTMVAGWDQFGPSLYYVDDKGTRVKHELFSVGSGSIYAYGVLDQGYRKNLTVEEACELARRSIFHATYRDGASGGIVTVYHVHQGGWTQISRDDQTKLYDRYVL
# Homo sapiens = species: Homo sapiens; assay: To identify inhibition of the IFN signalling (Jak-Stat) pathway via expression of an eGFP reporter gene under the control of an IFN-stimulated response element (ISRE) containing MxA promoter.; assay type: functional; details: 30 µM
# [7] = target: T4, Tyrosyl-tRNA synthetase, putative (Trypanosoma cruzi (strain CL Brener)) (UniProt Q4DSP6); assay: Trypanosoma cruzi tyrosyl tRNA synthetase (TcYRS) _High Tyrosine SOP; assay type: functional; details: 30 µM; also: in the data most compounds retested in dose-response had high values
# T4 sequence (whole entry): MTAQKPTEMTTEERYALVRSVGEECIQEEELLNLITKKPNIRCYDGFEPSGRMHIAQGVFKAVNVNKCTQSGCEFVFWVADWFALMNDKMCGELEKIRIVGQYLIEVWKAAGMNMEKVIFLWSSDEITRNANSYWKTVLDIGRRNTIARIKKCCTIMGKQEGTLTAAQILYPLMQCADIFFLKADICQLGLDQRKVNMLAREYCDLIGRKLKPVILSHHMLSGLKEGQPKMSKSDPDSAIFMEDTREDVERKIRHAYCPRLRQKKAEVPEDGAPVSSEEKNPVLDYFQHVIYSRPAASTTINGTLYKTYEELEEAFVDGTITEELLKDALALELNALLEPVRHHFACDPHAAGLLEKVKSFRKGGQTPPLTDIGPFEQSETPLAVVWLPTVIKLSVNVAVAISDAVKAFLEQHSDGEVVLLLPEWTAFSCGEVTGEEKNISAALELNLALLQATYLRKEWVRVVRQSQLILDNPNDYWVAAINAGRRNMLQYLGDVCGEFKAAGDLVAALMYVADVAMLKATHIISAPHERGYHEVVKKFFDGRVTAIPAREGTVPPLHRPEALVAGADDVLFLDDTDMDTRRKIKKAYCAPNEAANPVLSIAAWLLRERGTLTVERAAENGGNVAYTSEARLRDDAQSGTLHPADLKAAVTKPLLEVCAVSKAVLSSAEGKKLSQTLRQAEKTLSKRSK
# [8] = target: T4, Tyrosyl-tRNA synthetase, putative (Trypanosoma cruzi (strain CL Brener)); assay: Trypanosoma cruzi tyrosyl tRNA synthetase (TcYRS) SOP; assay type: functional; details: 30 µM
# [9] = target: Chromo domain-containing protein 1 (Saccharomyces cerevisiae (strain ATCC 204508 / S288c) (Baker's yeast)) (UniProt P32657); assay: ScCHD-1 Enzyme Inhibition Assay; assay type: functional; details: 30 µM; also: in the data most compounds retested in dose-response had high values
# Sequence of Chromo domain-containing protein 1 (Saccharomyces cerevisiae (strain ATCC 204508 / S288c) (Baker's yeast)) (P32657 whole entry, the tested form may be a part): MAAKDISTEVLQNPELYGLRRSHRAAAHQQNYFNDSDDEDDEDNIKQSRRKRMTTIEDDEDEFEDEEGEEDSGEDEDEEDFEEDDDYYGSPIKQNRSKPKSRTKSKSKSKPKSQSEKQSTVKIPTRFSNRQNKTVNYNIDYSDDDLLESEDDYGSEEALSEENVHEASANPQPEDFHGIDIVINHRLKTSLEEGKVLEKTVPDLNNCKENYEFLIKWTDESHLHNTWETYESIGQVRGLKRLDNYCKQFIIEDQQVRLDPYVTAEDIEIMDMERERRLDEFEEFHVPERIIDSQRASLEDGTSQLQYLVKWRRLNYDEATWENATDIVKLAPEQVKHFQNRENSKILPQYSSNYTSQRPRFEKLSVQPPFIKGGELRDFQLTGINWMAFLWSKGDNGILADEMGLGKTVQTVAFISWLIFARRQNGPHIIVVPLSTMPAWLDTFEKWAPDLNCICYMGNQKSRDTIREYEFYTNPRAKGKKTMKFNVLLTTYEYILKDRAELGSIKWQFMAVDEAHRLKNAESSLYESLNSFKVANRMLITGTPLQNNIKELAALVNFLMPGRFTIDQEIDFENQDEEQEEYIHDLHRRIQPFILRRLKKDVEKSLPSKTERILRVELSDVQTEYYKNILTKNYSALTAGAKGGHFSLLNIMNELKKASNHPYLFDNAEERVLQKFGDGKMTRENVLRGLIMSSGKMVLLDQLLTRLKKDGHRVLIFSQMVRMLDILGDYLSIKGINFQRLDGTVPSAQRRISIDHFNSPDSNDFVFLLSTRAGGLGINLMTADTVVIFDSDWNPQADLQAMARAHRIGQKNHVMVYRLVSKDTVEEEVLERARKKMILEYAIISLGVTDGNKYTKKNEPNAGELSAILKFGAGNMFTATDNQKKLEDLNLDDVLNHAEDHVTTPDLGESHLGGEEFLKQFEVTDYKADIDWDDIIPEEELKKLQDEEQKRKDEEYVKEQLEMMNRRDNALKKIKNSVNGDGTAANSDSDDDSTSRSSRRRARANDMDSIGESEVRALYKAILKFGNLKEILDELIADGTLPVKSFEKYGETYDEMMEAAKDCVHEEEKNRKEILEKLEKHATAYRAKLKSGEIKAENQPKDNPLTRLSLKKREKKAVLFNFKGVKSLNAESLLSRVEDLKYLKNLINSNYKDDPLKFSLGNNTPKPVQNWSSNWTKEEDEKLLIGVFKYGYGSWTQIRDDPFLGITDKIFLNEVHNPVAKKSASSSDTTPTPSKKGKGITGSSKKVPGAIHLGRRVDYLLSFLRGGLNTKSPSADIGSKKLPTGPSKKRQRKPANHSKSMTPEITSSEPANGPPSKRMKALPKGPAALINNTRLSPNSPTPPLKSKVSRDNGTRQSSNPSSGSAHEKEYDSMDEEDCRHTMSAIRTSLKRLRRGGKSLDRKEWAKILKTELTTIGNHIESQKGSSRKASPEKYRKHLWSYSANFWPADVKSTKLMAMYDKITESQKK
Compound,Percent Effect [1] [%],Percent Effect [2] [%],Percent Effect [3] [%],Percent Effect [4] [%],Percent Effect (Trypanosoma cruzi) [%],Percent Effect [5] [%],Percent Effect [6] [%],Percent Effect (Homo sapiens) [%],Percent Effect [7] [%],Percent Effect [8] [%],Percent Effect [9] [%]
Cc1ncccc1OC1(C(=O)NCCNc2ccccc2)CCNCC1,-3.81,2.7,-15.1,6.77,3.48,-1.91,5.86,20.1,5.82,9.76,-4.02
CC(=O)NCc1ccc(C(=O)N2CCCCC2Cn2cccn2)o1 (stereo unspecified),-1.39,27,-1.91,-5,4.18,-5.36,14.4,17.1,1.98,18.3,-6.26
O=C(O)c1csc(S(=O)(=O)N2CCCc3ccc(F)cc32)c1,-6.97,-2.67,-4.41,4.48,0.682,0,6.1,8.48,-13.7,-13.6,-5.31
Cc1csc(N2CCN(C(=O)CCc3nccs3)CC2)n1,-6.78,8.11,-8.38,7.91,3.11,-17.2,5.59,11.7,12.3,28.4,-11.1
Cn1cc(CCC(=O)N2C[C@H]3CC[C@@H]2CN(Cc2ccccc2)C3)cn1,-5.96,4.17,9.13,-7.5,-1.07,-3.53,8.77,-28.4,1.05,5.13,-1.41
Cc1cnn(CCNCc2nc(Cc3ccccc3)no2)c1,-0.787,0,-3.33,-0.739,-1.32,5.75,5.51,13.2,5.39,7.32,2.72
CC(CNC(=O)N1CCN(CC(F)F)CC1)Cc1cccs1 (stereo unspecified),-7.32,2.7,3.08,1.71,-1.17,2.08,6.34,-5.03,8.91,1.22,-2.29
COCC(=O)N1Cc2cnc(Cc3ccc(OC)cc3)nc2C1,-5.39,5.48,-2.68,-3.21,0.392,3.64,10.3,1.33,8.6,15,-4.76
Fc1ccc(OCc2noc(CN3CCc4cncnc4C3)n2)cc1,-0.114,13.2,-14.5,2.94,2.26,-29.5,18.1,1.44,31.9,21.9,-2.74
CCS(=O)(=O)c1ccc(N2CCC(NC(=O)CCC(C)C)CC2)cc1,-1.62,10.7,-6.1,12.2,6.13,16.1,6.8,27.1,6.01,8.64,-4.64
c1ccc(-c2noc3c2CN(CC2CC2)CC3)cc1,-4.27,2.74,-7.86,-1.17,-0.979,-0.455,6.92,11.2,4.3,10,0.0734
COC[C@@]12CCO[C@@H]1CCN(C(=O)COc1ccccc1OC)C2,0.312,8.22,-2.94,5.31,-4.76,-2.4,17.2,3.04,5.21,11.1,-3.51
OCC1CCCN1c1cc(N2CCN(c3ccccn3)CC2)ncn1 (stereo unspecified),-1.51,2.6,5.09,12.8,-1.27,3.58,0.889,13.3,5.71,7.06,-17.6
CNC(=O)C1(CCCc2cccnc2)CCCCN1 (stereo unspecified),-1.25,23,5.4,-8.22,3.95,0.696,17.6,19,1.07,9.09,-15.7
CC(O)CN1CCC(CNCc2c[nH]nc2C(C)(C)C)CC1 (stereo unspecified),-6.44,18.9,-5.82,1.39,-6.7,-2,11.9,13.9,4.43,3.7,-9.13
Cc1ccc(Nc2nccc(C3CCCN(CC(=O)N(C)C)C3)n2)nc1 (stereo unspecified),-5.52,5.33,-1.77,6.73,5.51,-6.76,13.8,-1.72,11.7,19.2,-2.77
